# Test results reported in PubChem BioAssay AID2685 (National Center for Advancing Translational Sciences (NCATS), 2010).
# Hit rate of the full screen: of about 320,000 compounds, about 2,100 (0.66%) were called active. Not shown: some 53% with an inconclusive outcome. The call rests on the fitted dose curve; in most records, active means well fitted inhibition curve with a large enough effect in the signal ratio, with a control signal flat (not every such curve was filed as active); inconclusive means small, poorly fitted or top-dose-only effect, or effect the other way, or a change in a side signal; inactive means flat fitted curve, though single readings scatter; the % refers to the signal ratio. This excerpt belongs to a sample that is enriched for actives.
# Assay: qHTS Assay for Lipid Storage Modulators in Drosophila S3 Cells;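 on cell number change: cells counted by Cell Tracker Red CMTPX staining in the red channel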; on lipid storage change, negative = inhibition: on the % scale 0 is the no-effect control and ±100 the full control effect
# Conditions: BODIPY lipid droplet fluorescence, 18-24 h, cells fed with added oleic acid; cell number change: measured here: cell count max response; series mostly up to 46.1 µM
# In short: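 Drosophila S3 cells loaded with oleic acid (400 uM, as added) and compounds at several concentrations; lipid droplets imaged by 488-nm laser-scanning cytometry, 500–530 nm intensity and object ratio to cell channel. Percent activity normalized to 20 uM Triacsin C.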
# Potency means the concentration at half of the fitted maximal effect.
Compound,Potency,cell number change,"lipid storage change, negative = inhibition"
O=C(CN(C(=O)c1csnn1)c1cccc(F)c1)NCc1ccc2c(c1)OCO2,inactive,8.12%,
c1ccc(CNc2ncnc3sccc23)cc1,16.4 µM (active),-15.5%,
CC(=O)Nc1ccc(NC(=O)c2cc(-n3cnnc3)ccc2Cl)cc1,inactive,,
COc1ccc(NC(=O)COc2cccc(-n3cnnn3)c2)cc1,inactive,-3.85%,
CNC(=O)c1ccc(NC(=O)CC23CC4CC(CC(C4)C2)C3)cc1,inactive,12.8%,
CC(C(=O)NC1CCCC1)N(C(=O)Cn1nnc(-c2ccc(F)cc2)n1)c1ccccc1F (centres undefined),inactive,-1.32%,
COc1ccc(NC(=O)Cn2nnc(C(=O)NCCc3ccccc3)c2N)c(OC)c1,inactive,6.1%,
COc1cccc(C(=O)NC(=S)Nc2cccnc2)c1,inactive,-2.34%,
C=C1CCC[C@]2(C)C[C@H]3OC(=O)C(CN4CC(C)OC(C)C4)[C@H]3C[C@@H]12 (some centres undefined),inactive,8.39%,
CC(=O)c1cccc(NC(=O)COc2ccc(S(=O)(=O)N3CCCCC3)cc2)c1,inactive,12.3%,
Cc1ccccc1NC(=O)NC1(C(=O)NCCCN2CCOCC2)CCCCC1,inactive,-17.7%,
N#CC[C@H](Cc1ccccc1)N1CC[C@@H](NC(=O)OCc2ccccc2)CCC1=O,inactive,8.98%,
Cc1ccc(CNC(=O)C(Cc2ccccc2)NS(=O)(=O)c2cccs2)cc1 (centres undefined),inactive,,
CCc1ccc(NC(=O)C2CCN(S(=O)(=O)c3c(C)noc3C)CC2)cc1,inactive,,
CC(C)(Cc1nc2ccccc2[nH]1)C(=O)O,23.1 µM (active),-19.5%,
C(=N\Nc1nc2ccccc2[nH]1)/c1ccccc1,inactive,-28.7%,
C=CCN(C(=O)c1csnn1)C(C(=O)NC1CCCCC1)c1ccc(F)cc1 (centres undefined),inactive,11.7%,
COc1cc2[nH]c(=O)n(Cc3ccc(C(=O)NCC4CCCO4)cc3)c(=O)c2cc1OC (centres undefined),inactive,12.5%,
CCOC(=O)C1=C(C)N=C2SCCC(=O)N2C1c1cccs1 (centres undefined),inactive,-2.29%,
C=CCn1c(=S)[nH]c2scc(-c3ccco3)c2c1=O,inactive,8.4%,
CCc1ccc(NC(=S)N2CCC(NC(=O)c3ccccc3OC)CC2)cc1,inactive,12.5%,
CCCCC(CCC(=O)O)(C(=O)OCC)c1csc(Nc2ccccc2)n1 (centres undefined),inactive,0.537%,
CCSc1nc(=S)n(CC)c(C)c1C(C)=O,inactive,11%,
CN1C(=O)C(O)(CC(=O)/C=C\c2ccc3c(c2)OCO3)c2ccccc21 (centres undefined),0.366 µM (active),-43.9%,
CCN1CCN(C(c2cccnc2)c2c(NC(=O)c3ccco3)sc(C)c2C)CC1 (centres undefined),8.2 µM (active),-4.13%,
COc1ccc(NC(=O)CC2C(=O)NC3CCCCC3N2C(=O)c2ccc(F)cc2)cc1 (centres undefined),inactive,6.58%,
OC1(c2ccccc2)CCN(Cc2ccccc2)C2CCCCC21 (centres undefined),inactive,-0.282%,

Compound,Potency,cell number change,"lipid storage change, negative = inhibition"
Cn1c(=O)c2c(nc(NCCCO)n2CCc2ccccc2)n(C)c1=O,inactive,-21.6%,
CC(=O)Oc1ccc2nc(-c3cccs3)oc(=O)c2c1,inactive,-22.5%,
O=C(/C=C/c1cccc(Cl)c1)NCCc1ccccc1,inactive,4.34%,
Nc1ncc2c(n1)CCN(c1ccc([N+](=O)[O-])cc1)C2,23.1 µM (active),-20.7%,
CCOc1ccc(C(C)NC(=O)c2cc(=O)[nH]c3ccccc23)cc1OCC (centres undefined),0.0021 µM (active),6.31%,
O=C(CCN1C(=O)c2ccccc2C1=O)Nc1ccc(F)cc1F,inactive,5.85%,
CCOc1ccc(S(=O)(=O)N2CCCC(C(=O)NCc3ccncc3)C2)cc1C (centres undefined),inactive,9.24%,
CC(C)c1ccc(CNCCCSc2ncccn2)cc1,inactive,-5.03%,
CCOc1ccc(C(C(=O)NC2CCCC2)N(CCCO)C(=O)c2ccc(-c3ccccc3)[nH]2)cc1 (centres undefined),inactive,42.7%,
O=C(NCCN1CCCC1)C1CCN(S(=O)(=O)N2CCC3(CC2)OCCO3)CC1,29.1 µM (active),-14.5%,
Cc1ccc(S(=O)(=O)NCC(=O)NCC(=O)N2CCC(C)CC2)cc1,inactive,27.4%,
CN(C)C(CNC(=S)Nc1cccc(Cl)c1)c1cccnc1 (centres undefined),inactive,-7.59%,
CCCCN(C(=O)CCC(=O)OCC(=O)NCc1ccccc1)c1c(N)n(CCC)c(=O)[nH]c1=O,inactive,-13.8%,
Cc1[nH]n(-c2ccccc2)c(=O)c1N=O,inactive,-9.61%,
COc1ccc(CNc2oc(-c3cccc4ccccc34)nc2C#N)cc1,inactive,-5.87%,
CC(C)c1nc(SCC(=O)N2CCOCC2)c2c(=O)n(C)c(=O)n(C)c2n1,,5.66%,8.15% [at 9.22 µM] (inactive)
CC1CCCN(C(=O)Cn2c3ccccc3c3nc4n(c(=O)c32)CCS4)C1 (centres undefined),7.31 µM (active),-9.4%,
Cc1nn(-c2ccc(N3CCOCC3)nn2)c(C)c1CCC(=O)NCc1ccc(F)cc1,inactive,2.75%,
Cc1ccc(S(=O)(=O)N2CCC(=O)N(CCOCc3ccccc3C)CC2)cc1,inactive,-1.04%,
O=C1OCC(CO)(CO)N=C1NNc1ccccc1Cl,inactive,,
CC(C(=O)NC1=NCCS1)N1C(=O)C2CC=CCC2C1=O (centres undefined),29.1 µM (active),-25.7%,
O=C(NN1CCOCC1)c1cccc(Cl)c1,inactive,14.2%,
COc1ccccc1NC(=O)N1CCCC1C(=O)NCc1ccccc1 (centres undefined),inactive,-7.89%,
CC(=O)NCc1cc(-c2ccc(Cl)cc2)no1,,-2.06%,0.337% [at 9.22 µM] (inactive)
C[C@H]1CC[C@@]2(O[C@@H](CCO)C[C@@H](O)[C@@H]2O)O1,inactive,10.3%,
CCN(C(=O)COC(=O)COc1ccc2c(C)cc(=O)oc2c1)C1CCS(=O)(=O)C1 (centres undefined),0.0461 µM (active),-49.7%,
CC(=O)NC12CC3CC(C1)CC(C(=O)Nc1nc4c(C)cccc4s1)(C3)C2,5.8 µM (active),-14.2%,
